An excerpt weighted towards active compounds, which were near 5.4% of everything screened.
PNC inhibitor – blocks assembly of the perinucleolar compartment; 3.1% of 140,000 active; PC3M PTB-GFP, PNC prevalence imaging, 16 h; stronger effect = lower value; activity change (PNC), negative = inhibition, % at 10 µM;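 active = readout at or below -70, meaning at least 70% loss of cells showing the perinucleolar compartment, a nuclear body marking cancer cells; inconclusive = readout between -30 and a set limit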;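 note: plate controls were DMSO wells for no effect and camptothecin positive control wells for full effect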
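Compounds are pinned in duplicate onto adhered PC3M cells stably expressing GFP-tagged PTB and incubated 16 h at 37 C. Cells are then fixed, nuclei stained with Hoechst, and PNC-positive cells counted.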
12-hLO inh – blocks human 12-lipoxygenase activity. 0.12% of 150,000 active. Potency, µM (doses to about 57.1 µM), inactives show top-dose activity change, negative = inhibition, most hits filed as inhibitors. AID 1452. purified 12-hLO, xylenol orange hydroperoxide absorbance; note: potency is the fitted concentration of half-maximal effect; nearly all actives have a fitted effect of over 55% in size
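Lipoxygenase turnover measured by absorbance at 573 and 405 nm after Fe-XO development. Human 12hLO 150 nM, arachidonate 40 uM, pH 7.0 Hepes buffer with detergent; 15 min compound preincubation, 30 min reaction.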
IMPase cell inh – membrane-permeable compound that blocks inositol monophosphatase. 120,000 tested, under 10 active. P97697. inhibition (IP1 accumulation), % at 46.1 µM. CHO-M1 cells, IP1 accumulation, HTRF TR-FRET ratio; active = well fitted curve in the direction sought with a large enough effect in the signal ratio, not every such curve was filed as active; inconclusive = small, poorly fitted or top-dose-only effect, or a change in a side signal; inactive = no such curve, though single readings can be large or run the other way; the % refers to the signal ratio;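 note: cells stimulated with carbachol in lithium chloride buffer; plate controls were DMSO basal wells for no effect and reference inhibitor wells for full effect; higher means more IMPase inhibition seen as more IP1 and lower FRET ratio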
Target sequence (P97697 whole entry, looked up): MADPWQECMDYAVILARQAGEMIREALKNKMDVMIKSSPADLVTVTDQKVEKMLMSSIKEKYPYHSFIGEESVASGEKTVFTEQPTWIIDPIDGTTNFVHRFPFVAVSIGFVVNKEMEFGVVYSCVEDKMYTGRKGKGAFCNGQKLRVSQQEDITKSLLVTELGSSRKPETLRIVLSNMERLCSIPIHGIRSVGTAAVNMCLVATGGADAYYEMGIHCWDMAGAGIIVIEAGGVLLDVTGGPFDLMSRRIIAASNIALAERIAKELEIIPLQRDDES
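CHO-M1, 2000 cells/well, cultured 16–30 h; cpd up to 46 uM; carbachol (50 uM solution, stimulation buffer w/ 50 mM LiCl, pH 7.4), 30 min 37C; IP-One TR-FRET, 10 min RT; Ex 320/Em 665, 620; Hill-fit AC50.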
15-hLO-2 inh – 15-hLO-2 (ALOX15B) enzyme inhibition; O15296; AID 881; 0.56% of 110,000 active; Potency, µM (top dose mostly 57.1 µM), for inactives: at the highest dose activity change, negative = inhibition, most hits filed as inhibitors; purified 15hLO-2, xylenol orange hydroperoxide absorbance; note: potency is the fitted concentration of half-maximal effect; nearly all actives have a fitted effect of over 60% in size
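Read-out: hydroperoxide product oxidises ferrous iron, measured as xylenol orange complex via the 573-to-405 nm absorbance ratio after 30 min. Reaction: 50 nM enzyme, 15 min compound preincubation, 45 uM arachidonic acid, 90 min RT, Hepes pH 7.5 with Triton X-100.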
IMPase Li inh – IMPase inhibition in cells with lithium potentiation; CHO-M1 cells, IP1 TR-FRET (IP-One), carbachol + lithium; Potency, µM (top dose mostly 59.4 µM), inactives show at the top dose activity, negative = IMPase inhibition, hits mostly inhibitors; 0.35% of 210,000 active;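 note: IP1 builds up when IMPase is blocked and the TR-FRET signal falls; potency is the fitted concentration of half-maximal effect; plate controls were basal vehicle for no effect and high inhibitor control for full effect; nearly all actives have a fitted effect of over 50% in size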
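CHO cells stably expressing M1 receptor (2000/well) were cultured 16–30 h, then exposed to compounds with a small lithium addition for 30 min at 37C. IP1 was measured by TR-FRET competition; AC50 from Hill fits.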
HPGD block – blocks human HPGD enzyme activity; P15428; purified HPGD, NADH fluorescence kinetic, PGE2 substrate; Potency, µM, for the others: top-dose activity change, negative = inhibition, most hits filed as inhibitors; 4.3% of 150,000 active; active = well fitted inhibition curve with a large enough effect, not every such curve was filed as active; inconclusive = small, poorly fitted or top-dose-only effect, or another doubt; inactive = no such curve, though single readings can be large or run the other way; note: potency is the fitted concentration of half-maximal effect
Target sequence (P15428 whole entry, looked up): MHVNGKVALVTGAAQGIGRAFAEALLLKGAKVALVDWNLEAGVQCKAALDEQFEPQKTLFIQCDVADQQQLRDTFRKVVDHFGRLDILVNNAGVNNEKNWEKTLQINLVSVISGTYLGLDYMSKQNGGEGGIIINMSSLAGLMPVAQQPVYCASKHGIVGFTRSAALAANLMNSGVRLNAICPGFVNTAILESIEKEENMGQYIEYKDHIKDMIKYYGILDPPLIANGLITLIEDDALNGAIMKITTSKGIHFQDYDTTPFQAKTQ
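NADH formation kinetics: reaction with 30 uM PGE2 and 1 mM NAD+ (final), 20 nM enzyme, Tris-HCl pH 8 with Tween 20, after 15 min compound preincubation at room temperature. Fluorescence change, last versus first of five reads.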
Starred values were filed as active, the others as inactive; u = inconclusive; x = no result given; ! = not confirmed by another sample; [ ] = remark or other dose. Unless noted, calls come from the whole dose curve; as a rule, active = well fitted curve in the direction sought with a large enough effect; inconclusive = small, poorly fitted or top-dose-only effect, or another doubt; inactive = no such curve, though single readings can be large; an effect the other way counts as inactive or inconclusive. Unless noted, % is set by controls: 0 for no effect and ±100 for the full control effect.

SMILES | PNC inhibitor | 12-hLO inh | IMPase cell inh | 15-hLO-2 inh | IMPase Li inh | HPGD block
N#Cc1c(/N=C/C=C/c2ccccc2)sc2c1CCCC2 | 21 | -10% | -2 | -11% | -3%[38.3 µM] | 22µM*
O=C(NCC1CCCO1)c1sc2ccccc2c1Cl (stereo not given) | 34 | -2% | -5 | x | -4% | 8.9µM*
CCc1nnc(NC(=O)CSc2nc(-c3ccccc3)nc3ccccc23)s1 | 19 | 0% | x | x | 10µM* | -12%
O=C(NC(=S)N1CCCCCC1)c1ccccc1Cl | x | x | x | x | 3% | x
COc1cccc(Cn2c(=O)c(CCc3ccccc3)nc3cnc(OC)nc32)c1 | x | -14% | x | -2% | 8% | -17%
S=c1[nH]nc(COc2ccccc2)n1/N=C/c1ccccn1 | 11 | 2% | x | x | 0% | u
Cc1ccn2c(CCc3nnc4cc(C)ccn34)nnc2c1 | x | -4%[11.4 µM] | x | 0%[11.4 µM] | 1% | -1%
COc1ccc(NCc2nnc(SCC(=O)Nc3ccccc3OC)o2)cc1 | -105* | -13% | 11 | -17% | 29%[38.3 µM] | -5%
CC1=NN(Cc2ccccc2)C(=O)C1C(c1ccccc1)C(C#N)C#N (stereo not given) | 102 | -6% | 12 | -18% | -2%[38.3 µM] | 32µM*
CCOc1cc(C2C3=C(CCCC3=O)N(C)C3=C2C(=O)CCC3)cc(Cl)c1O | -100* | -5% | -5 | x | 7% | -18%
N#Cc1ccc(NC(=O)COC(=O)CNC(=O)C2CCCCC2)cc1 | -105* | -2% | 4 | -8% | -7%[38.3 µM] | -10%
O=C(c1cnccn1)N1CCC2(CC1)CCN(c1ncccn1)CC2 | x | 2% | x | -5% | 3% | -13%
CCOC(=O)C1=C(C)Nc2nc(=S)[nH]n2C1c1ccc(Cl)cc1 (stereo not given) | u | -19% | 5 | -1% | 12%[38.3 µM] | 11µM*
CCOc1ccc(NC(=O)CCSc2nc(-c3ccc4c(c3)OCO4)cc(C(F)(F)F)n2)cc1 | x | x | 8 | x | x | x
NC(=O)C[C@H](N)C(N)=O | x | 2%[11.4 µM] | x | 2%[11.4 µM] | 7% | -14%
c1ccc(CSc2ncnc3c2cnn3Cc2ccccc2)cc1 | -112* | -1% | 11 | 17% | 26%[38.3 µM] | u
O=C(Oc1c(Br)cc(C(=S)N2CCOCC2)cc1Br)c1ccc(Cl)cc1 | 36 | -26% | -1 | u | 10%[38.3 µM] | 16µM*
CCOc1cccc(C(=O)N(Cc2ccc(C(C)C)cc2)C2CCS(=O)(=O)C2)c1 (stereo not given) | x | x | 0 | x | x | x
O=C(NCCc1ccc(Cl)cc1)c1nnc(Cc2ccc(Cl)cc2Cl)o1 | x | x | -3 | x | x | x
Cc1cccc(-n2ncc3c(NCCN4CCOCC4)ncnc32)c1 | -21 | 2% | u | -5% | 10µM* | -10%
Cc1ccccc1NC(=O)Cn1cccc1 | u | 2% | 3 | 12% | -1%[38.3 µM] | 32µM*
COc1ccc(NS(=O)(=O)c2ccc3oc4ccccc4c3c2)cn1 | -14 | -14% | 11 | -14% | 22%[38.3 µM] | 22µM*
CN(C)CCCO[C@H]1[C@H]([C@H](O)CO)O[C@H]2OC(C)(C)O[C@@H]21 | x | -4% | 4 | -5% | x | x
O=[N+]([O-])C1=C(Nc2cccc3ccccc23)CS(=O)(=O)C1 | -11 | -7% | -2 | -6% | 18%[38.3 µM] | 20µM*
O=C(CCn1nnc2ccccc21)Nc1nnc(Cc2ccccc2)s1 | -16 | 2% | 1 | -21% | -2% | 32µM*
CCOC(=O)c1c(C)oc2c1c(C(c1cccnc1)N1CCN(C)CC1)c(O)c1ccccc12 (stereo not given) | -13 | -28% | 5 | 7% | 6%[38.3 µM] | -28%
COC(=O)N/N=C/c1c(C)nn(-c2cccc(Cl)c2)c1Cl | -94* | -2% | -7 | x | 9% | -23%
CC(C)c1ccccc1NC(=O)c1ccco1 | -96* | -12% | -1 | -6% | -6%[38.3 µM] | 7%

Screens (PubChem)
